High-throughput results (PubChem)
The sample as a whole holds a higher share of hits than the screen did.
GIRK2 activator = Activators of human GIRK2-containing channels. P48051. HEK293 GIRK2/NPY4 cells, thallium flux fluorescence. 34,000 tested, under 10 active. activation (% efficacy), % for hits at 37.5 µM;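 active = primary screen hit, no activity in plain HEK293 cells, and in GIRK2-only cells above 5% efficacy rising with concentration; inactive = the rest, including fluorescent compounds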;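 note: efficacy is normalized control-subtracted fluorescence 15 s after thallium addition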
GluA2 TARP mod = modulators of AMPA receptor GluA2-stargazin complexes; 3.5% of 40,000 active; calls only at 30 µM; HEK293 GluA2+stargazin, membrane potential dye (FDSS), glutamate EC50; hits were called plate by plate, in both directions; O88602+P19491;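 active = any of four per-well response measures lying three or more SD from its plate-wide compound average, in either direction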
Target sequence (O88602 whole entry, looked up): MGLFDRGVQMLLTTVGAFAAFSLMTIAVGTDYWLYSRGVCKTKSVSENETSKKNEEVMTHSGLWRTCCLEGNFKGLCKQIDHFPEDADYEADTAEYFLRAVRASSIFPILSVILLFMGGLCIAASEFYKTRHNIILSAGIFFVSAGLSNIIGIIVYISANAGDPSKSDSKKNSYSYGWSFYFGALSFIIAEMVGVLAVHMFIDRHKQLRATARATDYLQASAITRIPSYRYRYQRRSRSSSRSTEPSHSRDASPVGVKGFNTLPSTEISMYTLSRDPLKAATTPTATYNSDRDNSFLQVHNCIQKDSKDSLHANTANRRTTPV
Target sequence (P19491 whole entry, looked up): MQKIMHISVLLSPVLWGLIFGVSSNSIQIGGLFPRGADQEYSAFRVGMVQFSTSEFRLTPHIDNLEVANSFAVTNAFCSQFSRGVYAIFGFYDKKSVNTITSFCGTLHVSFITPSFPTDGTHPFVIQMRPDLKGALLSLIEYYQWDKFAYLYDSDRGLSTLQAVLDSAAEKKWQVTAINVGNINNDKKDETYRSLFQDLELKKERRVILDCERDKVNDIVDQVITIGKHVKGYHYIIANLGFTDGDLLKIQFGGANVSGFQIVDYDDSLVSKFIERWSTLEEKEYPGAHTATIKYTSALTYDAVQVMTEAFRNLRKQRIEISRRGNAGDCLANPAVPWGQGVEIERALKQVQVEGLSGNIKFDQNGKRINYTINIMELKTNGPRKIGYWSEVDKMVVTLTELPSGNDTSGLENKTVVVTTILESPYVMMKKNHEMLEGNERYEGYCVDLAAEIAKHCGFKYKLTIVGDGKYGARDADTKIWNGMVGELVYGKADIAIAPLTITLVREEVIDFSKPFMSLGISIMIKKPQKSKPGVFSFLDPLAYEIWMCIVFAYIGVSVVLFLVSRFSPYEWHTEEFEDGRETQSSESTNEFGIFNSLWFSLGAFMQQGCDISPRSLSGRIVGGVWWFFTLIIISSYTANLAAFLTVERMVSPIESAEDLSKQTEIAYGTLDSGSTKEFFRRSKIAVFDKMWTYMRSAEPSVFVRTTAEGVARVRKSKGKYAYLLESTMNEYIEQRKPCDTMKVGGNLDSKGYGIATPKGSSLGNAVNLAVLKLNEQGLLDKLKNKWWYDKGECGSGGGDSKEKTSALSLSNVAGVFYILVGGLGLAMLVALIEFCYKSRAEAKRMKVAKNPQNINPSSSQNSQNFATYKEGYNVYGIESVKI
Active calls of the source: *; i = inactive; nt = not tested or not shown; + = active, no number.

SMILES	GIRK2 activator	GluA2 TARP mod
CC(C)NC(=O)c1ccc(Cn2c(SCC#N)nc3ccccc3c2=O)cc1	i	i
O=C(Nc1cccs1)Nc1ccccc1NC(=O)c1cccs1	i	nt
Cc1ccc(C)c(NC(=O)CSC2=NC3C(=O)N(C)C(=O)N(C)C3N2C)c1 (centres undefined)	i	i
COc1ccc(-c2cc(=O)c3cc(Cl)ccc3o2)cc1OC	nt	i
O=C1CCC(C(=O)NCC#CCOc2cccc(C(F)(F)F)c2)N1 (centres undefined)	i	nt
CCNc1nn(CC(=O)Nc2c(C)cccc2C)c(N)c1-c1nc(-c2ccc(Cl)cc2)no1	i	i
COc1ccc(S(=O)(=O)NCc2ccccc2)cc1N(C)S(=O)(=O)c1ccc(Cl)cc1	nt	+
O=C(CN1CCN(CC(=O)Nc2cccc(F)c2)CC1)Nc1ccc(Cl)cc1	nt	+
Cn1c(=O)c2c(nc(N3CCN(Cc4ccccc4)CC3)n2CC(O)COc2ccc(Cl)cc2)n(C)c1=O (centres undefined)	nt	+
CN(C)CCNC(=O)C(=O)Nc1ccc([N+](=O)[O-])cc1	nt	i
CCOc1cc(C)ccc1S(=O)(=O)N1CCCCC1	nt	i
O=S(=O)(/C=C/c1ccccc1)N1CCN(c2ccc(-c3ccco3)nn2)CC1	i	i
O=C(COc1ccc(C(=O)c2ccccc2)cc1)NCCn1nc(-c2ccc(Cl)cc2)ccc1=O	i	+
Cc1ccc(OCCCCn2c(CNC(=O)c3ccco3)nc3ccccc32)cc1	i	nt
COc1cc(C(=O)Nc2nnc(-c3ccc(C)cc3C)o2)cc(OC)c1OC	nt	i
Nc1nc(CSc2nc3ccc([N+](=O)[O-])cc3[nH]2)cs1	i	i
CCOc1ccc(NC(=O)CN2CCN(c3nccn3-c3ccccc3F)CC2)cc1	i	i
CCC(=O)Nc1ccc(Cl)c(NC(=O)Cc2ccccc2)c1	nt	i
O=C(Nc1ccc2c(c1)N(C(=O)C1CCCC1)CC2)c1ccc(C(F)(F)F)cc1	nt	i
COc1ccccc1CNc1nc2ccccc2nc1NS(=O)(=O)c1ccccc1	nt	+
CCc1ccccc1NC(=O)C(=O)NCCc1ccc(Cl)cc1	i	i
O=C(NCCOc1ccc2nnc(-c3ccccc3)n2n1)C1CCCC1	i	i
COc1ccc(-c2ccc(N3CCC(C(=O)NCCc4c[nH]c5ccccc45)CC3)nn2)cc1	i	+
COc1ccc(OC)c(NC(=O)NCCNc2nc(C)cc(N3CCCCC3)n2)c1	i	i
CCc1ccccc1-n1c(-c2ccccc2)cn2c3c(=O)n(CCOC)c(=O)n(C)c3nc12	nt	+
SMILES	GIRK2 activator	GluA2 TARP mod
Cc1cc(C(=O)Nc2cccc(N3CCCC3=O)c2)ccc1[N+](=O)[O-]	i	+
CNC(=O)Cc1ccc(NC(=O)C2(c3ccccc3)CCOCC2)cc1	i	i
O=C(Cc1ccc(NC(=O)CC(c2ccccc2)c2ccccc2)cc1)NCC(F)(F)F	i	nt
O=C(c1ccc(Cl)s1)N(CCCn1ccnc1)c1nc2c(F)cccc2s1	i	i
CC(C)c1ccc(S(=O)(=O)NCC2CCN(C3CCCC3)CC2)cc1	nt	+
Cc1cc(C)c2sc(N(CC3CCCO3)C(=O)c3cc(C)no3)nc2c1 (centres undefined)	i	i
Cc1cc(-c2ccccc2)c2c(n1)sc1c(=O)[nH]cnc12	nt	i
COc1ccc(OC)c(-c2ccc(=O)n(CC(=O)NC3CCCC3)n2)c1	i	i
COc1ccc(C(=O)Nc2cc3c4c(c2)CCN4C(=O)CC3)cc1	i	+
COc1ccc(NS(=O)(=O)c2ccc(Br)cc2)cc1N1CCCC1=O	i	i
CCCc1nnsc1C(=O)Nc1ccc2c(c1)CN(C(=O)c1ccco1)CC2	i	i
COc1cc(Br)c(/C=C/c2ccc3cccc(O)c3n2)cc1OC	nt	i
CCCCn1c(C2CC(=O)N(c3ccc(C)c(Cl)c3)C2)nc2ccccc21 (centres undefined)	nt	+
CC(C)Cn1c(N2CCN(CC(N)=O)CC2)nc2c1c(=O)[nH]c(=O)n2C	nt	i
COc1ccc(S(=O)(=O)NCCN2CCOC(c3ccccc3)C2)cc1Cl (centres undefined)	i	nt
O=C(Nc1ccccc1C(F)(F)F)c1ccc(=O)n(Cc2ccccc2F)c1	i	+
COc1cc(-c2nnc(NC(=O)c3ccc(C(C)=O)cc3)o2)cc(OC)c1OC	nt	+
CCOc1ccc(S(=O)(=O)Nc2cc(Cl)ccc2O)cc1C	i	i
CS(=O)(=O)c1ccccc1C(=O)N(CCN1CCOCC1)c1nc2ccc(Cl)cc2s1	nt	i
COC(=O)c1c(NC(=O)c2ccn(C)n2)sc2c1CCN(Cc1ccccc1)C2	i	+
Cn1c(=O)[nH]c(=O)c2c1nc(N1CCC(C(N)=O)CC1)n2CCCc1ccccc1	nt	i
CCn1nc(C(=O)Nc2nc3cc4c(cc3s2)OCO4)cc1C	i	nt
COc1ccc(Cl)cc1S(=O)(=O)Nc1cc(Cl)ccc1O	i	i
